Measured values as given in PubChem BioAssay (NCI).
Compounds without any hit were thinned out: in the full panel of roughly 83,000, 20% have a hit.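 Activity criterion: percent growth below 10, measured after cells in 96-well plates were exposed to a single compound concentration for 48 hours.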 Activity calls are given as the source filed them.

Experiments:
Test in all cases: NCI-60 one-dose screen, 48 h (100 = growth as untreated, 0 = no growth, -100 = all killed)
Settings in all cases: 10 µM
NCI-H23 lung = system: NCI-H23 lung
NCI-H226 lung = system: NCI-H226 lung
NCI-H322M lung = system: NCI-H322M lung
HOP-62 NSCLC = system: HOP-62 NSCLC
NCI-H460 lung = system: NCI-H460 lung
NCI-H522 lung = system: NCI-H522 lung
A549/ATCC NSCLC = system: A549/ATCC NSCLC
786-0 renal = system: 786-0 renal
COLO 205 colon = system: COLO 205 colon
DU-145 prostate = system: DU-145 prostate

Measured: growth

CCCCCCN1CCN(Cc2ccc(N(CC)CC)cc2)C(=O)C1=O
inactive: NCI-H23 lung 39.9% | NCI-H226 lung 64.2% | NCI-H322M lung 32% | HOP-62 NSCLC 33.3% | NCI-H460 lung 10.5% | A549/ATCC NSCLC 21.6% | 786-0 renal 51.3%
active: NCI-H522 lung -7.64% | COLO 205 colon 6.83% | DU-145 prostate -7.77%

COc1ccc(S(=O)(=O)Nc2c(/C=C\c3cc(OC)c(OC)c(OC)c3)ccc(OC)c2O)cc1
inactive: NCI-H23 lung 33.1% | NCI-H226 lung 12.9% | NCI-H322M lung 40.5% | HOP-62 NSCLC 49.1% | A549/ATCC NSCLC 15.6%
active: NCI-H460 lung 6.2% | NCI-H522 lung -47.6% | 786-0 renal 9.56% | COLO 205 colon 3.21% | DU-145 prostate -16.7%

CN(C)CCN1C(=O)c2cccc3cc(N)cc(c23)C1=O
active: NCI-H226 lung -30.3% | NCI-H460 lung 0.597% | NCI-H522 lung -28.3% | DU-145 prostate 4.45%
inactive: NCI-H23 lung 31.5% | NCI-H322M lung 29.4% | HOP-62 NSCLC 34% | A549/ATCC NSCLC 12% | 786-0 renal 25.7% | COLO 205 colon 26.2%

CCCCCCNC(=O)Oc1ccc(/C(=C(/CC)Cc2ccccc2)c2ccc(OCCN3CCCCC3)cc2)cc1
inactive: NCI-H23 lung 91% | NCI-H226 lung 88.6% | NCI-H322M lung 91.4% | HOP-62 NSCLC 86.6% | NCI-H460 lung 73.4% | NCI-H522 lung 77.9% | A549/ATCC NSCLC 76.7% | 786-0 renal 78.6% | COLO 205 colon 51.4% | DU-145 prostate 96.6%

COC(=O)C(C(C[N+](=O)[O-])c1ccccc1)=P(c1ccccc1)(c1ccccc1)c1ccccc1 (stereo not given)
inactive: NCI-H23 lung 92.4% | NCI-H226 lung 96.6% | NCI-H322M lung 94.3% | HOP-62 NSCLC 96.1% | NCI-H460 lung 101% | NCI-H522 lung 83.3% | A549/ATCC NSCLC 101% | 786-0 renal 96.1% | COLO 205 colon 106% | DU-145 prostate 89.6%

O=C(CC(NC(=O)OCc1ccccc1)C(=O)OCc1ccccc1)OCc1ccccc1 (stereo not given)
inactive: NCI-H23 lung 106% | NCI-H226 lung 106% | NCI-H322M lung 99% | HOP-62 NSCLC 94% | NCI-H460 lung 101% | NCI-H522 lung 89.2% | A549/ATCC NSCLC 99.3% | 786-0 renal 106% | COLO 205 colon 99.1% | DU-145 prostate 111%

Nc1cc2c(cc1Cl)-c1ccc([N+](=O)[O-])cc1/C2=N\O
inactive: NCI-H23 lung 83.4% | NCI-H226 lung 93.3% | NCI-H322M lung 50.1% | HOP-62 NSCLC 111% | NCI-H460 lung 48.8% | NCI-H522 lung 69.8% | A549/ATCC NSCLC 59.2% | 786-0 renal 90.8% | COLO 205 colon 109% | DU-145 prostate 63%

CCOC(=O)N1C/C(=C/c2ccc(F)cc2)C(=O)/C(=C/c2ccc(F)cc2)C1
inactive: NCI-H23 lung 12.2% | NCI-H322M lung 53.9% | A549/ATCC NSCLC 22%
active: NCI-H226 lung -18.7% | HOP-62 NSCLC -12.9% | NCI-H460 lung 3.07% | NCI-H522 lung -52.4% | 786-0 renal -58.7% | COLO 205 colon 2.88% | DU-145 prostate -6.4%

O=C1C(=O)c2ccccc2C(O)=C1CCCc1ccc(C2CCCCCC2)cc1
inactive: NCI-H23 lung 23.4% | NCI-H226 lung 37.6% | NCI-H322M lung 23.7% | HOP-62 NSCLC 40.8% | NCI-H460 lung 11.6% | NCI-H522 lung 42% | A549/ATCC NSCLC 22.7% | 786-0 renal 55.7% | COLO 205 colon 36.5% | DU-145 prostate 44%

COc1ccc2c(c1)N(CCO)C1=C(C(=O)OC1)C2c1cc(OC)c(OC)c(OC)c1 (stereo not given)
active: NCI-H226 lung 2.05% | NCI-H460 lung 0.781% | NCI-H522 lung -36.1% | COLO 205 colon -65.4% | DU-145 prostate -30.8%
inactive: NCI-H23 lung 17.4% | NCI-H322M lung 17% | HOP-62 NSCLC 25.6% | A549/ATCC NSCLC 13.1% | 786-0 renal 25.3%

FC(F)(F)c1ccc2nc(-c3nc(-c4ccccc4)n4ccccc34)[nH]c2c1
inactive: NCI-H23 lung 78.9% | NCI-H226 lung 99.4% | NCI-H322M lung 55% | HOP-62 NSCLC 110% | NCI-H460 lung 59.4% | NCI-H522 lung 68.3% | A549/ATCC NSCLC 49.5% | 786-0 renal 40.2% | COLO 205 colon 58.9% | DU-145 prostate 68.7%

Cc1c(Cl)cccc1NC(=O)c1sc2nc3c(cc2c1N)C(=O)CCC3
active: NCI-H460 lung 4.71% | NCI-H522 lung -28.4% | COLO 205 colon -30% | DU-145 prostate -17.7%
inactive: NCI-H23 lung 16.4% | NCI-H226 lung 55.8% | NCI-H322M lung 27.8% | HOP-62 NSCLC 34% | A549/ATCC NSCLC 16.7% | 786-0 renal 37.7%

O=C1/C(=C\c2ccc(Cl)cc2)CN(C(=O)c2ccccc2)C/C1=C\c1ccc(Cl)cc1
active: 786-0 renal 7.43%
inactive: NCI-H23 lung 58.2% | NCI-H226 lung 10% | NCI-H322M lung 74.5% | HOP-62 NSCLC 23.2% | NCI-H460 lung 68.3% | NCI-H522 lung 40.6% | A549/ATCC NSCLC 22.2% | COLO 205 colon 32.9% | DU-145 prostate 24.9%

COc1ccc(/C=C2/CN(CCC#N)C/C(=C\c3ccc(OC)cc3)C2=O)cc1
inactive: NCI-H23 lung 31.1% | NCI-H322M lung 76%
active: NCI-H226 lung -6.76% | HOP-62 NSCLC -38% | NCI-H460 lung 2.6% | NCI-H522 lung -28% | A549/ATCC NSCLC -4.55% | 786-0 renal -14.3% | COLO 205 colon -52.3% | DU-145 prostate 5.29%

COc1ccc(OC)c(/C=C/c2nc(SCc3ccccc3)n(-c3ccc(Cl)cc3)n2)c1
inactive: NCI-H23 lung 54.3% | NCI-H226 lung 72.7% | NCI-H322M lung 82.9% | HOP-62 NSCLC 79.4% | NCI-H460 lung 24.4% | NCI-H522 lung 66.6% | A549/ATCC NSCLC 46.5% | 786-0 renal 48.8% | COLO 205 colon 114% | DU-145 prostate 77.7%
